# Measured values as given in PubChem BioAssay AID489043 (National Center for Advancing Translational Sciences (NCATS), 2010).
# Inconclusive results are not listed. A number with no mark means an inactive call. Activity calls are given as the source filed them. Calls follow the shape of the dose curve; as a rule, active = well fitted activation curve with a large enough effect; inconclusive = small, poorly fitted or top-dose-only effect; inactive = flat fitted curve, though single readings scatter.
# Target: Relaxin receptor 2 (Homo sapiens) (UniProt Q8WXD0)
# Sequence (Q8WXD0 whole entry, looked up): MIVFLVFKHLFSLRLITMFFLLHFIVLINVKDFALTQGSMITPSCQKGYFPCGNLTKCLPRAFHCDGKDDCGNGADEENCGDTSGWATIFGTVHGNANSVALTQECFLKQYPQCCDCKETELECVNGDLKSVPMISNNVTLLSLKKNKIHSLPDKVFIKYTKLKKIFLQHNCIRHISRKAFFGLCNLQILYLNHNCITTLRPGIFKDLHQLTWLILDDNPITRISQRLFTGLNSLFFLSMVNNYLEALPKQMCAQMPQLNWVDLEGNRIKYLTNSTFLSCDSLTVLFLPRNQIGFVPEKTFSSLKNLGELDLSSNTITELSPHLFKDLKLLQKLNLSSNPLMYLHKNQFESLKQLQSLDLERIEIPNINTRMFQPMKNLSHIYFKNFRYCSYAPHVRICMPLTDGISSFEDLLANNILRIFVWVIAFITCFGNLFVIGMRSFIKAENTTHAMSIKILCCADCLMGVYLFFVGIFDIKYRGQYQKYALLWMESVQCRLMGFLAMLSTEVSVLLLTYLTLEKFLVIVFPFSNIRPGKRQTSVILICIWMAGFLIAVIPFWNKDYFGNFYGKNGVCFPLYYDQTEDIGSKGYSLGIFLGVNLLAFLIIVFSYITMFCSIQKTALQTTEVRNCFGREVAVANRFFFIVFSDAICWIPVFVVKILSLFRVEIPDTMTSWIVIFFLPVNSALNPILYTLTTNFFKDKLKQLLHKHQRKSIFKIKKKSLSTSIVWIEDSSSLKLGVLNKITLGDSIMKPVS
# Assay: qHTS Assay for Agonists of the Relaxin Receptor RXFP1: RXFP2 Hit Validation; also: nearly all actives have a fitted effect of over 65% in size
# Settings: HEK293 RXFP2 cAMP TR-FRET, 30 min; series mostly up to 115 µM; activation: at the top concentration
# From the text: NIH Chemical Genomics Center [NCGC] NIH Molecular Libraries Probe Production Centers Network [MLPCN] MLPCN Grant: R03 MH085705-01A1 Assay Submitter (PI): Alexander Agoulnik NCGC Assay Overview: The relaxin hormone is involved in the variety of biological functions in normal tissues and diseases. The role of relaxin is well-established in female reproduction and parturition, mammary gland and endometrial development, maintenance of myometrial quiescence during pregnancy. Relaxin signaling through its G protein-coupled receptor (GPCR) RXFP1 results in ECM remodeling through regulation of collagen deposition, cell invasiveness, proliferation and overall tissue homeostasis. […] Recombinant human relaxin (rhRlx) is currently being tested in clinical trials as a protective agent in congestive heart failure, in treating severe preeclampsia, and as an anti-fibrotic agent in systemic sclerosis. Upon relaxin binding RXFP1 activation leads to the activation of adenylate cyclase (AC) via Gs. cAMP will activate PKA, which phosphorylates many signaling proteins. Thus, detection of cAMP increase is an easy and reliable indication of relaxin receptor activation. To screen for agonists of the relaxin receptor, a HEK293T cell line stably transfected with RXFP1 was used. RXFP1 activation was assayed by changes in cAMP levels as detected with a time-resolved fluorescence energy transfer (TR-FRET) cAMP detection kit. This assay measures activation of a cell expressing RXFP2, another GPCR targeted by relaxin, to determine the selectivity of compounds for RXFP1.
# NCGC Assay Protocol Summary: This is a cell-based assay for cAMP second messenger response to screen for agonists of the RXFP2 receptor. The assay was conducted in the presence of a PDE4 inhibitor (Ro 20174). The cells were lysed and the cAMP levels were measured with a TR-FRET cAMP kit. Presence of cAMP in the cell lysate disrupts binding between the cryptate-labeled anti-cAMP and d2-labeled cAMP pair, leading to a decrease in the TR-FRET signal. Data were normalized to the controls for basal activity (buffer only) and 100% activity (29 nM porcine relaxin). The EC50 values were determined from concentration-response data modeled with the standard Hill equation 1536-well assay protocol for the HEK293 RXFP2 cAMP assay: (1) Add 3 ul HEK293 RXFP2 cell culture. 2000 cells/well in DMEM/F12, 10% FBS, 1x Pen/Strep (dispensed offline with MultiDrop Combi). (2) Incubate 16-24 hr at 37C, 5% CO2. (3) Add 1 ul 400uM Ro20174 in DPBS, 0.05% BSA, 0.005% Tween 20. (3) Add 23 nl compounds in DMSO solution. Final concentration was 0.5 - 58 uM. (4) Incubate 30 min at 37C, 5% CO2. (5) Add 1 ul cAMP-d2 in lysis buffer (HTRF cAMP HiRange kit, CisBio). (6) Add 1 ul anti-cAMP antibody-cryptate in lysis buffer (HTRF cAMP HiRange kit, CisBio). (7) Incubate 30 min at room temperature. […] Keywords: relaxin, RXFP1, RXFP2, G-protein coupled receptor, cAMP, agonist, high throughput screening, MLSMR, MLSCN, NIH Roadmap, qHTS and NCGC
# Potency is read from the fitted curve at half-maximal effect.
Compound,activation,Potency
Cc1cc(C)n(C(=O)CCCn2cc([N+](=O)[O-])cn2)n1,26.7%,
CC(C(=O)Nc1cccnc1)n1cc([N+](=O)[O-])cn1 (stereo not given),24%,
CCOC(=O)N1CCN(S(=O)(=O)c2c(C)nc3scc(C)n3c2=O)CC1,,30.9 µM (active)
CC(C)c1ccccc1NC(=O)c1ccccc1NC(=O)C1CCCCC1,3.66% [at 125 µM],
Cc1cc(C)nc(/N=C(\N)Nc2ccc(S(=O)(=O)Nc3nccc(C)n3)cc2)n1,,34.6 µM (active)
CC(=O)C1C(c2ccccc2)c2c(noc2C)CC1(C)O (stereo not given),-5.3%,
Cc1cc(Br)c2nc3c(c(C(=O)O)c2c1)CCCCC3,,1.94 µM (active)
O=C(Nc1ccccc1C(=O)NCc1ccc(Cl)cc1)c1ccco1,-1.91% [at 125 µM],
Nc1c(Cl)cc(-c2[nH]c3cc(C(=O)NCCO)ccc3c(=O)c2O)cc1Cl,,34.6 µM (active)
Cc1cc(C)c(C(=O)CSc2n[nH]c(=O)n2C2CC2)cc1C,-0.257%,
Cc1ccccc1NC(=O)c1ccccc1NC(=O)c1ccco1,-2.61% [at 125 µM],
O=C(CN1C(=O)c2cccc3cccc(c23)C1=O)NCCN1CCOCC1,24.4% [at 44.7 µM],
Brc1ccc2ncnc(NCc3cccnc3)c2c1,,43.6 µM (active)
CCc1cc2c(=O)nc3n(c2s1)Cc1ccccc1/C3=C(/O)c1cccc([N+](=O)[O-])c1,,6.16 µM (active)
COc1ccc(S(=O)(=O)Nc2ccccn2)c(C)c1C,1.66% [at 44.7 µM],
O=C(O)c1cc(-c2ccc(Br)s2)nc2ccccc12,,3.46 µM (active)
CN1CCN(C(=O)CCc2nnc3ccc(N4CCC5(CC4)OCCO5)nn23)CC1,25.3%,
O=C(Nc1ccccc1C(=O)NC1CCCCC1)c1ccco1,15.2% [at 125 µM],
Nc1ncnc2c1ncn2C1OC(CO)C(O)C1O (stereo not given),,7.76 µM (active)
CC1C/C(=N\NC(N)=S)c2cc(Cl)ccc2S1 (stereo not given),17.3%,

Compound,activation,Potency
COc1ccc(NC(=O)CSc2nc(-c3ccc(C)cc3)cc(C(F)(F)F)c2C#N)cc1,27% [at 44.7 µM],
CC1CCN(S(=O)(=O)c2ccc3nc(N4CCN(c5ccccc5)CC4)ccc3c2)CC1,,15.4 µM (active)
CCN(CC)S(=O)(=O)c1ccc(C(=O)NCCN2C(=O)S/C(=C\c3cccnc3)C2=O)cc1,,13.8 µM (active)
CC(C)C(=O)Nc1ccc(Nc2ccccc2)cc1,-2.4%,
CN(Cc1ccccc1)C(=O)c1ccccc1NC(=O)c1ccco1,3.37% [at 125 µM],
Cc1cccn2c(=O)c(/C=C3\SC(=S)NC3=O)c(NCCCN3CCOCC3)nc12,,4.35 µM (active)
CC(C)Oc1ccc(S(=O)(=O)N2CCOCC2)cc1NC(=O)c1cc([N+](=O)[O-])ccc1N1CCOCC1,,29.8 µM (active)
O=C(Nc1ccccc1)c1ccccc1NC(=O)C1CCCCC1,5.98% [at 125 µM],
Nc1cc2ccncc2c2ccccc12,4.43%,
O=C(O)CNC(=O)c1ccccc1NC(=O)c1ccco1,8.14% [at 125 µM],
Cc1ccc(CN(C)C(=O)c2ccccc2NC(=O)c2ccccc2)o1,-1.29% [at 125 µM],
COc1ccc(CCn2c(=N)c(C(=O)NCC3CCCO3)cc3c(=O)n4cccc(C)c4nc32)cc1 (stereo not given),22.4%,
COc1cc(-c2nnc(SCC(=O)N(C)C3CCS(=O)(=O)C3)o2)cc(OC)c1OC (stereo not given),4.39% [at 44.7 µM],
O=C(Nc1cccc(C(F)(F)F)c1)c1ccccc1NC(=O)C1CCCCC1,,inactive
COc1ccccc1CNS(=O)(=O)c1cc(CN2C(=O)c3cccnc3C2=O)ccc1OC,,30.9 µM (active)
COc1ccc(CN2C(=O)c3cccnc3C2=O)cc1S(=O)(=O)NC1CCCCC1,,34.6 µM (active)
CC(=O)CCCCn1c(=O)c2c(ncn2C)n(C)c1=O,25.5%,
CN(C)c1ccc2nc3c(=O)[nH]c(=O)nc-3n(CC(O)C(O)C(O)CO)c2c1 (stereo not given),15.5%,
c1ccc(-c2nnc(-c3ccccn3)c(-c3ccccn3)n2)nc1,-2.34%,
CCc1nnc(NC(=O)CSc2nc(C)nc3c2c(=O)n(C)c(=O)n3C)s1,,10.9 µM (active)
